Screens (PubChem BioAssay)
KB-3-1 cytotox: qHTS assay for MDR1-selective chemotherapeutics: Primary screen using the parental adenocarcinoma cell KB-3-1; KB-3-1 viability, CellTiter-Glo ATP luminescence, 72 h; actives 1.4% (n = 400,000); Potency, µM (highest dose often 46.1 µM), usual class: cytotoxic; further: nearly all actives have a fitted effect of over 60% in size
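Cells are dispensed, compounds pinned in, plates held at 37 °C for 72 h, then CellTiter-Glo is added and luminescence read after 10 minutes. Cell line: parental KB-3-1 in phenol-red-free DMEM, 10% FBS.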
SW480 rerep: A quantitative high throughput screen for small molecules that induce DNA re-replication in SW480 colon adenocarcinoma cells | SW480 DNA re-replication, Hoechst DNA content imaging, 48 h | Potency, µM (titrated, usually from 46.1 µM), actives largely listed as activators | actives 1.8% (n = 340,000) | AID 624297, 2012; further: nearly all actives have a fitted effect of over 55% in size
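Image-based read-out: total Hoechst fluorescence of nuclei (405 nm excitation, 500-530 nm emission), with hits raising the fraction of high-intensity nuclei. SW480 colon cells incubated 48 hr with compounds at 37 C.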
KB-V1 MDR tox: qHTS assay for MDR1-selective chemotherapeutics: Primary screen using the drug-selected MDR subline cells KB-V1. Potency, µM (doses to about 46.1 µM), usual class: cytotoxic. KB-V1 MDR cells viability, CellTiter-Glo, 72 h. actives 3.4% (n = 400,000); further: nearly all actives have a fitted effect of over 60% in size
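Potencies derive from concentration-effect curves fitted to normalized luminescence (CellTiter-Glo) of KB-V1 cells treated for 72 h at 37 degrees C in phenol-red-free DMEM containing 10% FBS.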
HT1080-NT tox: qHTS for induction of synthetic lethality in tumor cells producing 2HG: qHTS for the HT-1080-NT fibrosarcoma cell line; HT-1080-NT fibrosarcoma viability, CellTiter-Glo ATP luminescence, 48 h; Potency, µM (top dose mostly 46.1 µM), actives largely listed as cytotoxic; actives 1.6% (n = 360,000);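 further: NT is the 2HG producing partner of a matched IDH1 knockdown line; nearly all actives have a fitted effect of over 55% in size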
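750 cells/well, RPMI + 5% FBS; 2 h settle, compound pin-transfer, 48 h at 37 degrees C. CellTiter-Glo 10 min RT, luminescence. Normalized to DMSO and media-only wells.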
MCF10A rereplic: A quantitative high throughput screen for small molecules that induce DNA re-replication in MCF 10a normal breast cells; MCF 10A DNA re-replication, Hoechst nuclear intensity, 48 h; Potency, µM (highest dose often 46.1 µM), most hits filed as activators; actives 2.9% (n = 350,000); further: nearly all actives have a fitted effect of over 50% in size
HT1080 IDH1KD tx: qHTS for induction of synthetic lethality in tumor cells producing 2HG: qHTS for the HT-1080-IDH1KD cell line; HT-1080 IDH1 knockdown viability, ATP luminescence, 48 h; Potency, µM (titrated, usually from 46.1 µM), hits mostly cytotoxic; actives 2% (n = 360,000)
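Cytotoxicity counter-line: IDH1KD HT-1080, 48 h, CellTiter-Glo. Curves classed by r2, magnitude and activity.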
Each line names hits and unclear results; the compound was inactive in the other large screens. Sampled rows, rich in hits. Any-hit rate of the full collection: about 8%. The call rests on the fitted dose curve; in most records, active means well fitted curve in the direction sought with a large enough effect; inconclusive means small, poorly fitted or top-dose-only effect, or another doubt; inactive means no such curve, though single readings can be large; an effect the other way counts as inactive or inconclusive.

CCC/C(O)=C1\C(=O)CC(c2ccccc2)CC1=NC (stereo not drawn)	none
CCOC(=O)c1c(C)oc2c1C(=O)c1ccccc1C2=O	KB-3-1 cytotox inconclusive, SW480 rerep 3.7µM
CC(=O)/C(N=Nc1ccc2c(c1)OCO2)=C(\C)O	MCF10A rereplic inconclusive
COc1cc(Cl)c(C)cc1NC(=O)CSC	KB-V1 MDR tox inconclusive
CCOC(=O)C1(CCOc2ccccc2)CCN(Cc2ccc(O)c(Cl)c2)CC1	none
COc1ccc(Cl)cc1NC(=O)C/C(C)=N/NC(=O)c1ccccc1[N+](=O)[O-]	KB-V1 MDR tox inconclusive, HT1080 IDH1KD tx inconclusive
N#Cc1nc(COc2ccccc2F)oc1NCc1ccc(F)cc1	MCF10A rereplic inconclusive
COC(=O)C1(C)NC(c2ccc(O)cc2)C2C(=O)N(c3ccccc3)C(=O)C21 (stereo not drawn)	none
Cc1cc(C)n(-c2nc(Nc3ccccc3C(F)(F)F)nc(-n3nc(C)cc3C)n2)n1	SW480 rerep inconclusive, KB-V1 MDR tox 0.92µM, HT1080-NT tox 9.2µM, MCF10A rereplic inconclusive, HT1080 IDH1KD tx inconclusive
Cc1ccc(/C=C/C(=O)c2ccc(O)cc2)cc1	KB-3-1 cytotox inconclusive, SW480 rerep 18µM, KB-V1 MDR tox inconclusive, MCF10A rereplic inconclusive, HT1080 IDH1KD tx inconclusive
Cc1c(Cl)cccc1NC(=S)Nn1cnnc1	none
COc1cccc(-c2ccc3ncnc(NCc4cccs4)c3c2)c1	SW480 rerep inconclusive, MCF10A rereplic inconclusive (no result: HT1080-NT tox, HT1080 IDH1KD tx)
COc1ccc(C2CC(c3cccs3)=NN2C(=O)c2ccccc2)cc1OC (stereo not drawn)	none
COc1ccc(/C=C2\Sc3ccc(C(=O)NCC4CCCO4)cc3N(C)C2=O)cc1 (stereo not drawn)	SW480 rerep 23µM, HT1080-NT tox inconclusive, MCF10A rereplic 23µM
COc1ccc2cc3cc(C(=O)Nc4cc(OC)c(OC)c(OC)c4)oc3nc2c1	none
O=C1S/C(=C\c2ccc(N3CCOCC3)o2)C(=O)N1Cc1c(F)cccc1Cl	HT1080-NT tox inconclusive, HT1080 IDH1KD tx 3.5µM
CC1(C(=O)NCC2CC2)Cc2c(-c3cccc(C(N)=O)c3)ccnc2O1 (stereo not drawn)	KB-V1 MDR tox inconclusive (no result: SW480 rerep, MCF10A rereplic)
Cc1ccc(-c2c[n+]3c(n2-c2ccccc2)CCC3)cc1	KB-3-1 cytotox 1.3µM, SW480 rerep inconclusive, HT1080-NT tox inconclusive, MCF10A rereplic 8.2µM, HT1080 IDH1KD tx inconclusive
COc1ccc(-n2nc(C(=O)Nc3ccc(OC)c(OC)c3)c3c4ccccc4n(C)c3c2=O)cc1	KB-3-1 cytotox inconclusive, SW480 rerep 16.4µM, KB-V1 MDR tox inconclusive, MCF10A rereplic inconclusive
C=CCn1c(COc2ccc(OC)cc2)nnc1SCn1nnc2ccccc2c1=O	KB-V1 MDR tox 21µM
CN1CCN(C(=O)c2cccc(-c3cnc4cnc(-c5ccccc5Oc5ccccc5)cn34)c2)CC1	KB-3-1 cytotox inconclusive, KB-V1 MDR tox 7.3µM, HT1080-NT tox inconclusive, HT1080 IDH1KD tx 23µM (no result: SW480 rerep, MCF10A rereplic)
O=C(NC12CC3CC(CC(C3)C1)C2)N1CCN(c2ccccc2)CC1	none
